# Laboratory results as given in the supplement of paper PMC4466140.
# Assays:
# Assay in all cases: SPOT peptide array binding signal intensity (averaged, normalized) (arbitrary units (background-subtracted, floor 0; scale differs between SH3 domains)); higher = stronger binding of the SH3 domain to the peptide
# [1] = target: AgAbp1
# In short: (§1)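 GST-fused SH3 domains, from four yeast species, were produced in E. coli BL21(DE3) and captured on glutathione Sepharose. Membranes of cellulose carrying synthetic 15-mer peptides, in which cysteines had been replaced by serines, were exposed to each domain at 10 μg/ml overnight at 4°C in TBS-based blocking buffer. After anti-GST antibody, an HRP anti-mouse secondary and luminol, spots were imaged and quantified using Genespotter. Binding signal is normalized and background-subtracted spot intensity, averaged over replicates, in arbitrary units that differ between domains.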
# [2] = target: AgBbc1
# In short: as §1
# [3] = target: AgBem1-D1
# In short: as §1
# [4] = target: AgBzz1-D1
# In short: as §1
# [5] = target: AgBzz1-D2
# In short: as §1
# [6] = target: AgCyk3
# In short: as §1
# [7] = target: AgFus1
# In short: as §1
# [8] = target: AgHof1
# In short: as §1
# [9] = target: AgHse1
# In short: as §1
# [10] = target: AgLsb1
# In short: as §1
# [11] = target: AgLsb4
# In short: as §1
# [12] = target: AgMyo5
# In short: as §1
# [13] = target: AgNbp2
# In short: as §1
# [14] = target: AgRvs167
# In short: as §1
# [15] = target: AgSho1
# In short: as §1
# [16] = target: AgSla1-D1-D2
# In short: as §1
# [17] = target: AgSla1-D3
# In short: as §1
# [18] = target: CaAbp1-D1
# In short: as §1
# [19] = target: CaAbp1-D2
# In short: as §1
# [20] = target: CaBbc1
# In short: as §1
# [21] = target: CaBem1-D1
# In short: as §1
# [22] = target: CaBzz1-D1
# In short: as §1
# [23] = target: CaBzz1-D2
# In short: as §1
# [24] = target: CaCyk3
# In short: as §1
# [25] = target: CaFus1
# In short: as §1
# [26] = target: CaHof1
# In short: as §1
# [27] = target: CaHse1
# In short: as §1
# [28] = target: CaLsb1
# In short: as §1
# [29] = target: CaLsb4
# In short: as §1
# [30] = target: CaMyo5
# In short: as §1
# [31] = target: CaNbp2
# In short: as §1
# [32] = target: CaRvs167
# In short: as §1
# [33] = target: CaRvs167-3
# In short: as §1
# [34] = target: CaSho1
# In short: as §1
# [35] = target: CaSla1-D1-D2
# In short: as §1
# [36] = target: CaSla1-D3
# In short: as §1
# [37] = target: ScAbp1
# In short: as §1
# [38] = target: ScBbc1
# In short: as §1
# [39] = target: ScBem1-D1
# In short: as §1
# [40] = target: ScBzz1-D1
# In short: as §1
# [41] = target: ScBzz1-D2
# In short: as §1
# [42] = target: ScCyk3
# In short: as §1
# [43] = target: ScFus1
# In short: as §1
# [44] = target: ScHof1
# In short: as §1
# [45] = target: ScHse1
# In short: as §1
# [46] = target: ScLsb1
# In short: as §1
# [47] = target: ScLsb2
# In short: as §1
# [48] = target: ScLsb3
# In short: as §1
# [49] = target: ScLsb4
# In short: as §1
# [50] = target: ScMyo3
# In short: as §1
# [51] = target: ScMyo5
# In short: as §1
# [52] = target: ScNbp2
# In short: as §1
# [53] = target: ScPex13
# In short: as §1
# [54] = target: ScRvs167
# In short: as §1
# [55] = target: ScSho1
# In short: as §1
# [56] = target: ScSla1-D1-D2
# In short: as §1
# [57] = target: ScSla1-D3
# In short: as §1
# [58] = target: SpAbp1-D1
# In short: as §1
# [59] = target: SpBbc1
# In short: as §1
# [60] = target: SpBzz1-D1
# In short: as §1
# [61] = target: SpBzz1-D2
# In short: as §1
# [62] = target: SpCyk3
# In short: as §1
# [63] = target: SpHof1
# In short: as §1
# [64] = target: SpHof1-2
# In short: as §1
# [65] = target: SpHof1-3
# In short: as §1
# [66] = target: SpHse1
# In short: as §1
# [67] = target: SpLsb1
# In short: as §1
# [68] = target: SpLsb4
# In short: as §1
# [69] = target: SpMyo1
# In short: as §1
# [70] = target: SpNbp2
# In short: as §1
# [71] = target: SpPex13
# In short: as §1
# [72] = target: SpRvs167
# In short: as §1
# [73] = target: SpSla1-D1-D2
# In short: as §1
# [74] = target: SpSla1-D3
# In short: as §1
binder,measurement,setting,value
QLLNPNRRAPRRPLS,SPOT peptide array binding signal intensity,[1],104
same,SPOT peptide array binding signal intensity,[2],451
same,SPOT peptide array binding signal intensity,[3],328
same,SPOT peptide array binding signal intensity,[4],59
same,SPOT peptide array binding signal intensity,[5],45
same,SPOT peptide array binding signal intensity,[6],2
same,SPOT peptide array binding signal intensity,[7],158
same,SPOT peptide array binding signal intensity,[8],89.8
same,SPOT peptide array binding signal intensity,[9],144
same,SPOT peptide array binding signal intensity,[10],9.25
same,SPOT peptide array binding signal intensity,[11],25
same,SPOT peptide array binding signal intensity,[12],60.5
same,SPOT peptide array binding signal intensity,[13],4130
same,SPOT peptide array binding signal intensity,[14],2.83
same,SPOT peptide array binding signal intensity,[15],7
same,SPOT peptide array binding signal intensity,[16],33
same,SPOT peptide array binding signal intensity,[17],4
same,SPOT peptide array binding signal intensity,[18],608
same,SPOT peptide array binding signal intensity,[19],495
same,SPOT peptide array binding signal intensity,[20],1450
same,SPOT peptide array binding signal intensity,[21],122
same,SPOT peptide array binding signal intensity,[22],220
same,SPOT peptide array binding signal intensity,[23],135
same,SPOT peptide array binding signal intensity,[24],161
same,SPOT peptide array binding signal intensity,[25],270
same,SPOT peptide array binding signal intensity,[26],0.25
same,SPOT peptide array binding signal intensity,[27],13.5
same,SPOT peptide array binding signal intensity,[28],0.25
same,SPOT peptide array binding signal intensity,[29],95.5
same,SPOT peptide array binding signal intensity,[30],6.75
same,SPOT peptide array binding signal intensity,[31],2950
same,SPOT peptide array binding signal intensity,[32],28.8
same,SPOT peptide array binding signal intensity,[33],5.25
same,SPOT peptide array binding signal intensity,[34],72
same,SPOT peptide array binding signal intensity,[35],1270
same,SPOT peptide array binding signal intensity,[36],0.25
same,SPOT peptide array binding signal intensity,[37],73
same,SPOT peptide array binding signal intensity,[38],271
same,SPOT peptide array binding signal intensity,[39],45
same,SPOT peptide array binding signal intensity,[40],56
same,SPOT peptide array binding signal intensity,[41],30.5
same,SPOT peptide array binding signal intensity,[42],65
same,SPOT peptide array binding signal intensity,[43],104
same,SPOT peptide array binding signal intensity,[44],≤ 0
same,SPOT peptide array binding signal intensity,[45],779
same,SPOT peptide array binding signal intensity,[46],37.2
same,SPOT peptide array binding signal intensity,[47],370
same,SPOT peptide array binding signal intensity,[48],808
same,SPOT peptide array binding signal intensity,[49],31
same,SPOT peptide array binding signal intensity,[50],70.5
same,SPOT peptide array binding signal intensity,[51],122
same,SPOT peptide array binding signal intensity,[52],6040
same,SPOT peptide array binding signal intensity,[53],50.5
same,SPOT peptide array binding signal intensity,[54],93.5
same,SPOT peptide array binding signal intensity,[55],271
same,SPOT peptide array binding signal intensity,[56],247
same,SPOT peptide array binding signal intensity,[57],17.2
same,SPOT peptide array binding signal intensity,[58],90
same,SPOT peptide array binding signal intensity,[59],66.5
same,SPOT peptide array binding signal intensity,[60],370
same,SPOT peptide array binding signal intensity,[61],130
same,SPOT peptide array binding signal intensity,[62],6
same,SPOT peptide array binding signal intensity,[63],134
same,SPOT peptide array binding signal intensity,[64],25
same,SPOT peptide array binding signal intensity,[65],148
same,SPOT peptide array binding signal intensity,[66],178
same,SPOT peptide array binding signal intensity,[67],61.5
same,SPOT peptide array binding signal intensity,[68],1750
same,SPOT peptide array binding signal intensity,[69],390
same,SPOT peptide array binding signal intensity,[70],440
same,SPOT peptide array binding signal intensity,[71],20
same,SPOT peptide array binding signal intensity,[72],34
same,SPOT peptide array binding signal intensity,[73],3
same,SPOT peptide array binding signal intensity,[74],2
